Screening results as filed in PubChem BioAssay.
An excerpt weighted towards active compounds, which were near 6.1% of everything screened.
Gal4-VP16 FLuc = counter-screen for ROR gamma inhibitors: Gal4-VP16 reporter; Drosophila S2 Gal4-VP16 UAS-luciferase, luminescence, 20 h; Potency, µM (titrated, usually from 53.6 µM), without a hit: top-dose activity, negative = inhibition, most hits filed as inhibitors; AID 2546; actives 3.5% (n = 310,000);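 also: Gal4-VP16 expression switched on by copper sulfate through the metallothionein promoter; % is scaled to controls: 0 for no effect and ±100 for the full control effect; nearly all actives have a fitted effect of over 50% in size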
TGFb inhibitor = inhibitors of TGF-b signaling | HepG2 CAGA-GFP TGF-b/SMAD3 reporter, GFP fluorescence, 18 h; TGF-beta stimulated, 500 pg/mL final | Potency, µM (titrated, usually from 46.1 µM), inactives show at the highest dose activity, negative = inhibition, actives largely listed as inhibitors | actives 1.2% (n = 410,000); also: % is scaled to controls: 0 for no effect and ±100 for the full control effect; nearly all actives have a fitted effect of over 65% in size
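Cell-based qHTS in HEPG2 carrying a CAGA-GFP Smad reporter; compounds added before 500 pg/mL final TGF-beta, 18 h incubation at 37 degrees C, GFP fluorescence quantified per cell by imaging cytometry.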
HepG2 tox = counter-screen for TGF-b inhibitors: cytotoxicity in HepG2 cells; HepG2 CAGA-GFP viability, ATP luminescence, 18 h; Potency, µM (top dose mostly 46.1 µM), inactives show at the top dose activity change, negative = cytotoxicity, most hits filed as cytotoxic; actives 0.76% (n = 410,000)
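CellTiter-Glo luminescence gave cytotoxicity after 18 hours at 37 degrees C. The cells were HepG2 CAGA-GFP in 1% FBS DMEM, stimulated with 500 pg/mL TGF-beta after compound addition. %Activity was normalised to no-cell wells (complete cell-killing) and DMSO (no toxicity), and curves were fitted and classified.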
RORgamma inh = blocks mouse ROR gamma transcriptional activity. AID 2551. Drosophila S2 Gal4-RORgamma UAS-luciferase reporter, 20 h. actives 5.4% (n = 310,000). P51450. Potency, µM (highest dose often 53.6 µM), without a hit: at the highest dose activity change, negative = inhibition, most hits filed as inhibitors; also: % is scaled to controls: 0 for no effect and ±100 for the full control effect; nearly all actives have a fitted effect of over 60% in size
Target sequence (P51450 whole entry, looked up, the tested form may be a part): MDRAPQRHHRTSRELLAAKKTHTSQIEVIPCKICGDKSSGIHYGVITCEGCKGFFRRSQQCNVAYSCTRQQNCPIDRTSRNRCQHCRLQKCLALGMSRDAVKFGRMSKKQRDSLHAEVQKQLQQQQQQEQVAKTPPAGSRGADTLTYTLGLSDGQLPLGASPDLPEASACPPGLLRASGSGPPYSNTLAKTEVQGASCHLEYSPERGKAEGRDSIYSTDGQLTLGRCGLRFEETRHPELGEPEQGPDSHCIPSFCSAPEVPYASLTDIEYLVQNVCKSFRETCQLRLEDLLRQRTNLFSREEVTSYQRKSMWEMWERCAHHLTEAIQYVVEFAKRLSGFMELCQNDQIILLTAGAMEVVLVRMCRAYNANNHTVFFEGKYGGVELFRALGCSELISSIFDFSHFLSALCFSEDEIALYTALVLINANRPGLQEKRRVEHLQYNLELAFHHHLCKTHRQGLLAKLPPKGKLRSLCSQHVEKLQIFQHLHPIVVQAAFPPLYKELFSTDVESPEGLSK
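Drosophila S2 cells stably expressing Gal4-DBD/mouse RORγ fusion under metallothionein promoter plus UAS-luciferase; compound 1 h, then 700 uM CuSO4 induction for 20 h at ambient temperature; inhibition read as reduced luminescence.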
S2 tox = cell viability loss in ATXN counter-screen | S2 cells (HEK-293 line with an ATXN2-luciferase reporter) viability, CellTiter-Fluor protease fluorescence, 24 h | Potency, µM (titrated, usually from 56.7 µM), hits mostly cytotoxic | actives 0.49% (n = 400,000) | AID 651635; also: nearly all actives have a fitted effect of over 40% in size
ATXN2 expr inh = inhibitors of ATXN2 expression; HEK-293 ATXN2-luciferase reporter, luminescence, 24 h; Potency, µM (series often up to 57 µM), for the others: top-dose activity change, negative = inhibition, actives largely listed as inhibitors; actives 0.72% (n = 360,000); AID 1745845; also: % is scaled to controls: 0 for no effect and ±100 for the full control effect; nearly all actives have a fitted effect of over 55% in size
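ATXN2-luciferase reporter cells (luciferase flanked by upstream and downstream ATXN2 gene portions) were treated 24 h at 37 °C with compounds at up to 57 uM. SteadyGlo luminescence gave expression; GF-AFC fluorescence gave viability.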
An asterisk follows results filed as active; i = inactive; ? = inconclusive; . = no result shown; [ ] = remark or other dose. Calls follow the shape of the dose curve; as a rule, active = well fitted curve in the direction sought with a large enough effect; inconclusive = small, poorly fitted or top-dose-only effect, or another doubt; inactive = no such curve, though single readings can be large; an effect the other way counts as inactive or inconclusive. Potency is read from the fitted curve at half-maximal effect.

SMILES	Gal4-VP16 FLuc	TGFb inhibitor	HepG2 tox	RORgamma inh	S2 tox	ATXN2 expr inh
CCOc1ccc(N/C=C/C(=O)c2ccc(C)cc2)c([N+](=O)[O-])c1	?	25%	10%	2µM*	i	2%
Cc1ccc(C(=O)NNC(=O)c2ccc(S(=O)(=O)N3CCOCC3)cc2)cc1	24%	13%	7%	-21%	i	-1%
CCc1ccccc1NC(=S)N(Cc1ccco1)C(C)c1cccs1 (configuration not stated)	-7%[10 µM]	8%	5%	11µM*	i	-3%
Cn1c(=O)c2c(nc(CN3CCN(Cc4ccccc4)CC3)n2CCN2CCOCC2)n(C)c1=O	2%	-2%	10%	1.6µM*	i	-1%
CC(/C=C/c1ccccc1)=N\Nc1nc(C)cc(C)n1	5µM*	?	-26%	0.45µM*	?	22%
FC(F)Sc1ccc(NC(=S)NC2CCCCC2)cc1	?	11µM*	-49%	8.9µM*	?	?
COc1cc(CNCc2ccccn2)ccc1OCc1cccc(Cl)c1	?	9%	-28%	4µM*	i	-2%
COc1ccc(CNC(=S)Nc2cc(OC)ccc2OC)cc1	?	13%	8%	18µM*	i	-2%
O=C(CNC(=O)c1cccnc1)c1ccc(F)cc1	.	28%	1%	.	.	.
C/C(CCN1CCCc2nc(C)c(C)cc21)=N\O[C@@H](C)c1cc(-c2c(C)cc(C)cc2C)no1	2%[10 µM]	.	.	1%[10 µM]	.	.
O=C(NC1CCN(C(=S)NCCc2ccccc2)CC1)C1CC1	?	25%	2%	10µM*	i	.
CN(C)c1ccc(/C=C/c2c(F)cnc3ccccc23)cc1	.	?	-51%	.	.	.
COC(=O)c1cc(NC(=O)Nc2ccc3snnc3c2)cc(C(=O)OC)c1	.	17%	-5%	.	i	4%
CN(C)CCCn1cc(C2=C(c3c[nH]c4ccccc34)C(=O)NC2=O)c2ccccc21	-30%	.	.	-5%	.	.
O=C(CCCN1C(=O)/C(=C/c2ccccc2Cl)SC1=S)NNC(=O)c1ccc(Cl)cc1	?	1%	0%	?	i	?
Cc1[nH]c(=S)sc1Cc1ccc(Cl)c(Cl)c1	?	.	.	16µM*	.	.
CC(=O)c1ccc(N2CCN(C(=O)c3cc(S(=O)(=O)N4CCCCCC4)cn3C)CC2)cc1	.	1%	-17%	.	?	-12%
O=C(CSc1nc2ccccc2nc1Cc1ccccc1)N1CCCc2ccccc21	.	-24%	0%	.	.	.
CCCCCCNC(=O)CC(c1ccccc1)c1cc(Br)ccc1O (configuration not stated)	10µM*	13µM*	13µM*	2.8µM*	i	?
Cc1csc(NC(=O)c2ccc3ccccc3n2)n1	7.1µM*	-11%	-34%	2.5µM*	i	82%
Cc1cc(N2CCOCC2)nc(SCc2c(Cl)cccc2Cl)n1	-6%	11µM*	-24%	-17%	i	-13%
CCCCCCCCn1c(=O)c(C(=O)OCC)c(O)c2ccccc21	7%	13%	-6%	11%	i	-7%
Cc1cc(C)cc(Oc2ccccc2/C=N\O)c1	11µM*	?	-49%	?	i	-22%
C/C(=N\NC(=O)CSc1nc2ccccc2o1)c1ccc(O)cc1	3%	-7%	-9%	11µM*	i	-16%
O=C(O)c1ccccc1/C=N/NC(=S)NC1CCCCC1	-1%	13%	-3%	-40%	i	5%
SMILES	Gal4-VP16 FLuc	TGFb inhibitor	HepG2 tox	RORgamma inh	S2 tox	ATXN2 expr inh
Cc1cn(C)c(CC(=O)NCc2cccc(Cl)c2)c1C(=O)O	.	5%	-6%	.	i	2%
Cc1sc2nc(SCC(=O)NCc3cccs3)[nH]c(=O)c2c1C	-2%	1%	-3%	-42%	i	7%
Cc1ccccc1-c1nc(CS(=O)(=O)CC(=O)Nc2c(C)cccc2C)c(C)o1	.	11µM*	-62%	.	i	?
Cc1cc(C)c2c(N)c3cccc(C)c3nc2n1	-23%	?	26%	-21%	.	13µM*
CC(C)=CCC/C(C)=C/CO/N=C1/C[C@@H](O)[C@@H](O)[C@@H]2[C@H]3C(=O)N(c4ccc(F)cc4F)C(=O)[C@@H]3CC[C@@H]12	-8%[10 µM]	.	.	0%[10 µM]	.	.
Cc1ccc(OCC(=O)NC2=NCCS2)cc1	0%	10%	0%	5%	i	-14%
COc1cccc(-c2nc(CS(=O)(=O)CC(=O)Nc3c(C)cc(C)cc3C)c(C)o2)c1	.	10µM*	-79%	.	.	.
CC(=O)/C=C\c1ccccc1OC(=O)c1cc2ccccc2oc1=O	16%	13%	-1%	-23%	i	11%
CCc1cc2c(=O)c(-c3ccc4c(c3)OCCO4)c(C)oc2cc1OS(C)(=O)=O	20µM*	?	-23%	-4%	i	-24%
Cc1ccccc1NC(=S)Nc1ccccn1	1.6µM*	1%	0%	0.5µM*	?	.
CCC(C)Nc1nc(-c2c[nH]c3ccccc23)cs1 (configuration not stated)	?	13µM*	-59%	-35%	?	-11%
CCOC(=O)c1c(C)[nH]c(C)c1S(=O)(=O)NCC(=O)N(C)c1ccc(C)c(C)c1	.	-2%	-2%	.	i	5%
Cc1ccnc(NS(=O)(=O)c2ccc(NC(=O)c3ccc(S(=O)(=O)N4CCCC4)cc3)cc2)n1	0%	1%	-3%	18%	i	-5%
CCOC(=O)c1nn(C23CC4CC(CC(C4)C2)C3)c2c1C(=O)N(c1ccc(C)cc1)C2=O	7.1µM*	38%	9%	11µM*	?	-18%
NC(=O)CSc1oc(-c2cccs2)nc1S(=O)(=O)c1ccc(Br)cc1	.	-4%	-1%	.	i	9%
Cc1ccc(CNC(=O)CSc2nc3ccsc3c(=O)n2NC(=O)c2ccccc2)cc1	2%	-13%	-12%	21%	i	33%
COc1ccc(N2CCN(S(=O)(=O)CCNC(=O)c3ccc(C(F)(F)F)cc3)CC2)cc1	.	30%	1%	.	.	.
COc1ccccc1-c1cc(C(=O)N/N=C/c2sccc2C)c2ccccc2n1	8.9µM*	-14%	-8%	7.1µM*	i	11%
CCOC(=O)c1sc(NC(=S)NC(=O)CC(C)C)cc1C	?	-9%	-22%	5.6µM*	i	34%
Cc1ccc(NC(=S)c2ccc(N(C)C)cc2)cc1	?	-3%	7%	10µM*	i	37%
